A selection: hits, their analogues and other compounds. The true share with any hit is near 1.5%.
RAD52 anneal inh = RAD52 DNA annealing inhibitors, primary screen, biochemical, FRET, single point, set 2; DNA repair protein RAD52 homolog (Homo sapiens), P43351; recombinant RAD52 DNA annealing, FRET fluorescence; inhibition, % at 18.7 µM; 0.46% of 360,000 active; AID 651710, 2012;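 active = every replicate showing at least 50% inhibition; inconclusive = mean inhibition at least 50% but not in every replicate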
Target sequence (P43351 whole entry, looked up): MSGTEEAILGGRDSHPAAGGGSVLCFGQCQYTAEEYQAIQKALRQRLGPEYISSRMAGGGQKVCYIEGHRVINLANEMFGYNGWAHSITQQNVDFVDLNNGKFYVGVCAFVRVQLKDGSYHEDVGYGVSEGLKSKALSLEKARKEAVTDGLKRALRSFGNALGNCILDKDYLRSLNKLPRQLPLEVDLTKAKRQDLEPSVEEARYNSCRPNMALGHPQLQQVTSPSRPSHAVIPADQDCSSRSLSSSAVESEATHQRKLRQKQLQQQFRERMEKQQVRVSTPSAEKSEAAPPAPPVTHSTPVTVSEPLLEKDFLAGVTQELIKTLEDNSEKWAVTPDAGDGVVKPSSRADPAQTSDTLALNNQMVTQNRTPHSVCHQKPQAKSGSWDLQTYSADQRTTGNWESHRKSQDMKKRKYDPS
dFosB act = activators of delta FosB homodimer, primary screen, biochemical, fluorescence polarization, TAMRA-CDK5 oligo, single point. Protein FosB (Mus musculus), P13346. purified delta FosB; percent of positive-control signal above neutral wells. activation, % at 25 µM. 0.99% of 340,000 active. AID 493131, 2011;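 active = mean activation above about 17%, with every replicate also reaching it, limit read from the data, passing the limit was not always enough; inconclusive = only one of the two conditions met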
PvdQ acylase = P. aeruginosa PvdQ acylase inhibitors, primary screen, biochemical, fluorescence, plate reader and imaging, single point; PvdQ acylase [Pseudomonas aeruginosa LESB58]; purified PvdQ acylase; inhibition, % at 10 µM; 0.063% of 340,000 active; in the data active = inhibition above about 30%, passing the limit was not always enough; inconclusive = no clear call, values can overlap the other calls;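 note: 0% = vehicle neutral wells and 100% = reference inhibitor wells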
RAD54 inh = inhibitors of human RAD54 branch migration, primary screen, biochemical, fluorescence, single point; DNA repair and recombination protein RAD54-like (Homo sapiens), Q92698; RAD54 Holliday junction branch migration, FAM/BHQ fluorescence; inhibition, % at 10.4 µM; 0.14% of 360,000 active; AID 602329, 2012;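 active = mean normalized replicate activity at least 40 and at least half of replicates scoring 40 or more; inconclusive = only one of the two criteria met; inactive = mean below 40 and under half of replicates reaching 40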;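 note: 0% = median of neutral control wells and 100% = median of positive control wells; inhibitors cause a drop in the FAM fluorescence signal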
F508del corr = F508del CFTR correction, initial screen, CFBE line, single point | CFBE cells, YFP halide quenching; stimulated with forskolin plus potentiator P3; % fluorescence drop versus neutral controls | 0.36% of 350,000 active | activity (quench increase), % at 7.58 µM;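 active = mean added fluorescence quench of at least 8% versus neutral control, with both replicates also reaching 8%; inconclusive = only one of the mean or replicate conditions met; inactive = mean below 8% and not both replicates reaching 8%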;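 note: cells transiently co-express mutant CFTR-F508del with the halide-sensitive YFP; corrector assay measuring rescue of mutant channel to the surface after 24 h compound exposure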
Glyco luc inh = increase of ERlucT glycosylation luciferase signal, primary screen, N-linked glycosylation inhibitor project, D54 ERlucT cells, luminescence, set 2 | reporter increase, % at 12.5 µM | D54 ERlucT glycosylation luciferase reporter, 24 h; percent of 100 nM tunicamycin response | 0.23% of 360,000 active | AID 588692, 2011;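 active = mean luciferase reporter signal, scaled so untreated is 0 and the glycosylation-blocking control 100, at or above a set limit in every replicate; inconclusive = mean reaches the limit but not every replicate does; inactive = mean below the limit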;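 note: luciferase carries N-glycosylation sites so blocking glycosylation raises the light; 0% = median of neutral control wells and 100% = median of 100 nM tunicamycin wells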
RAD52 DNA ctr = DNA-binding compounds via dye displacement, dose response, artefact control for RAD52 inhibitor project, biochemical, fluorescence polarization, cherry-pick; shares compounds with RAD52 anneal inh; Salmon sperm DNA/acridine orange FP displacement; AC50, µM; 8% of 1,000 active; AID 652128, 2013;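 active = fitted half-maximal concentration for signal loss at or below twice the highest dose tested, in every separate run, actives reach about 64 µM in these data; inconclusive = runs disagree, or flat partial signal loss, or poor fit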
The depositor's hits bear a star; i = inactive; ? = inconclusive; · = no result shown.

SMILES	RAD52 anneal inh	dFosB act	PvdQ acylase	RAD54 inh	F508del corr	Glyco luc inh	RAD52 DNA ctr
CCCNC(=O)N1CC2(C1)CN(C(=O)CC1CC1)[C@@H](CO)c1[nH]c3cc(OC)ccc3c12	·	·	·	·	1	·	·
CC(=O)c1ccc(N2CCN(C(=O)c3ccc4ccccc4n3)CC2)cc1	-6	7	5	·	-3	1	·
CN(C)C(=O)C[C@H]1CC[C@H]2[C@@H](COC[C@H](O)CN2C(=O)C2CC2)O1	-16	·	·	-2	-2	·	·
CCN(CC)CCN1C(=O)/C(=C\c2ccc(Cl)c([N+](=O)[O-])c2)SC1=Nc1ccc(OC)cc1	80*	?	-2	7	0	-16	i
OC(CNCCc1ccc(Cl)cc1)COc1ccc2ccccc2c1 (stereo unspecified)	53*	4	8	-5	1	-1	i
Cn1c(C(=O)NCCCN2CCCCCC2)cc2c(=O)n(C)c3ccccc3c21	52*	-17	-11	44	-4	6	i
COc1ccccc1C(=O)N1C[C@@H]2[C@H](c3ccccc31)[C@H](CO)N2CC1CCCC1	-18	·	·	0	8	·	·
O=C(c1ccccc1F)N1C[C@H]2O[C@@H](CNS(=O)(=O)c3ccccc3)CC[C@H]21	-8	·	·	·	-1	·	·
COc1ccc(N=C2S/C(=C\c3ccc(Cl)c([N+](=O)[O-])c3)C(=O)N2CCN(C)C)cc1	53*	23*	-13	24	3	-9	i
COc1ccc(CN(C)C[C@H]2OCCCC[C@@H](C)Oc3ccc(NC(=O)Nc4cccc5ccccc45)cc3C(=O)N([C@H](C)CO)C[C@H]2C)cc1	6	·	·	-2	-3	·	·
Cc1cc(C)n(-c2nc(NCCN(C)C)c3c4c(sc3n2)CCCC4)n1	83*	?	-5	·	-5	-8	i
C[C@H](CO)N1C[C@H](C)[C@H](CN(C)CC2CCCCC2)OCCCC[C@H](C)Oc2ccc(NC(=O)Nc3ccc(F)cc3)cc2C1=O	3	·	·	1	0	·	·
CN1CCN(c2ccc(C(CC(N)=O)NC(=O)Cc3cccc4ccccc34)cc2[N+](=O)[O-])CC1 (stereo unspecified)	56*	-4	-9	0	-1	1	?
CCC(=O)N1[C@H](CO)[C@H](c2ccc(-c3ccc(F)cc3)cc2)C12CN(C(C)=O)C2	-30	·	·	·	0	·	·
CN(C)Cc1cc2ccccc2c2c1COC2	4	-2	0	-7	0	0	·
CN(C)C=Nc1ccc2nc3c(cc2c1)[nH]c1ccccc13	96*	-93	-5	·	3	1	23µM*
CN(C)CCCN(C(=O)/C=C/c1cccs1)c1nc2ccc(F)cc2s1	58*	-109	1	21	-2	-6	i
Cc1ccc(NC(=O)[C@@H]2CCC(=O)N2C2OC(=O)c3ccccc32)cc1Cl (stereo partly specified)	-18	-2	2	5	0	3	·
Clc1ccc(NNc2ccnc3cc(Cl)ccc23)cc1	·	1	-15	-1	·	0	·
Cc1c(C(=O)Nc2ccc(S(=O)(=O)N(C)C3CCN(C)CC3)cc2)oc2c(Cl)cccc12	69*	-44	-9	9	-3	-1	i
CCC(=O)Nc1ccc2c(c1)OC[C@@H](C)N(CC1CCOCC1)C[C@@H](C)[C@H](OC)CN(C)C2=O	8	·	·	-9	0	·	·
CCN(CC)c1ccc(C(=C2C=CC(=[N+](CC)CC)C=C2)c2ccc(N(CC)CC)cc2)cc1	52*	7	12	17	-6	-23	i

High-throughput results deposited in PubChem BioAssay by Broad Institute.
